Each compound was assayed on Plasmodium falciparum NF54-HGL (transmission to Anopheles stephensi) (assay: percentage of barcode signal found in uninfected mosquitoes (transmission-blocking activity); higher = stronger blocking of transmission to mosquito, active = 80 or more). Settings: 10 µM; gametocyte preincubation time 24 h; readout time post-feed 8 days.
Method: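 The mixture was fed to Anopheles stephensi in 96-well plates as blood meals tagged with DNA-barcoded Asaia bacteria. Eight days later, mosquitoes were classed infected or uninfected by luminescence (mean + 5 SD of unfed controls). Barcodes were quantified by Luminex MagPlex-TAG in the pooled uninfected and infected Asaia cultures, background-corrected, and the score is % of barcode signal in uninfected mosquitoes = 100*Iu/(Iu+Ii).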

Structure (SMILES)	percentage of barcode signal found in uninfected mosquitoes
CS(=O)(=O)Cc1nc2ccccc2oc1=O	80.3% (active)
O=C(NC1=NCCS1)c1sc2cc(F)ccc2c1Cl	5.7% (inactive)
CCOc1ccc(-c2nc(NC(=O)CS(=O)(=O)c3ccccc3)sc2C)cc1	-3.11% (inactive)
C[C@]1(O)C[C@@H](c2nc(-c3ccc4ccc(-c5ccccc5)nc4c3)c3c(N)nccn32)C1	80.6% (active)
O=C(NCCN1CCCC1)c1cc(NCCCCN2CCC(F)(F)CC2)nc2ccc(Cl)cc12	91.2% (active)
C[C@H]1c2cccc(O)c2C(=O)C2=C(O)[C@]3(O)C(=O)C(C(N)=O)=C(O)[C@@H](N(C)C)[C@@H]3[C@@H](O)[C@@H]21	41.2% (inactive)
Cc1ccc(C(=O)Nc2ccc(S(=O)(=O)O)c3cc(S(=O)(=O)O)cc(S(=O)(=O)O)c23)cc1NC(=O)c1cccc(NC(=O)Nc2cccc(C(=O)Nc3cc(C(=O)Nc4ccc(S(=O)(=O)O)c5cc(S(=O)(=O)O)cc(S(=O)(=O)O)c45)ccc3C)c2)c1	32.8% (inactive)
COC(=O)c1cccc2oc(-c3cccc(OC)c3NC(=O)c3cc(-c4ccccc4)on3)nc12	31% (inactive)
Brc1c(-c2ccc3c(c2)OCO3)nc2ncccn12	6.02% (inactive)
COc1ccc(-c2nc(-c3cccc(NC(=O)Cc4ccc(F)cc4)c3)no2)cc1OC	5.39% (inactive)
Cc1ccc(S(=O)(=O)N2CCN(C(=O)c3cc(-c4ccccc4)[nH]n3)CC2)cc1	69.8% (inactive)
Nc1ncnc2c1c(Cc1cccc3ccccc13)nn2CC1CCNCC1	74.2% (inactive)
O=C(NCCc1c[nH]c2ccccc12)c1cc2ccccc2oc1=O	-1.49% (inactive)
O=S(=O)(c1ccc(Cl)cc1)N1CCN(C(=S)NCc2ccco2)CC1	29.2% (inactive)
CC1CC1C(=O)NC1CCN(CC2(c3ccccc3)CCCCC2)CC1 (stereo not given)	97.6% (active)
O=C(c1ccc(NCCO)cc1)C1C[C@H]1c1ccc(Cl)cc1 (stereo not given in full)	39.6% (inactive)
COc1ccc(C2(C(=O)Nc3ccc(Br)cc3)CCCC2)cc1	15.2% (inactive)
CCN(CC)S(=O)(=O)c1ccc(Cl)c(C(=O)Nc2ccc3nc(C)sc3c2)c1	86.1% (active)
Cc1cc(C)n2nc(C(=O)Nc3cc(C(F)(F)F)ccc3N3CCOCC3)nc2n1	29.6% (inactive)
COC(=O)c1c(NC(=O)c2cc3ccccc3oc2=O)sc2c1CCN(Cc1ccccc1)C2	49.1% (inactive)
CS(=O)(=O)c1cccc(-c2cnc3[nH]cc(-c4ccc(CCC(=O)O)cc4)c3c2)c1	29.9% (inactive)
O=C(Nc1nc(-c2ccccn2)cs1)c1cncn1-c1ccccc1	21.4% (inactive)
CC(=O)Nc1ccc(NC(=O)c2cc(-c3cc(Cl)ccc3O)[nH]n2)cc1	27.4% (inactive)

Same assay, conditions: 20 µM; gametocyte preincubation time 24 h; readout time post-feed 8 days

Structure (SMILES)	percentage of barcode signal found in uninfected mosquitoes
CNCCC(Oc1ccc(C(F)(F)F)cc1)c1ccccc1 (stereo not given)	27.5% (inactive)
CCOC(=O)c1noc(N)c1-c1ccccc1	25.4% (inactive)
CNC(=O)CNc1nc(-c2ccccn2)nc2scc(-c3ccccc3)c12	69.6% (inactive)
Clc1cccc(CO[C@H]2CCc3ccccc3[C@@H]2n2ccnn2)c1	-1.12% (inactive)
COc1cc(CN2CCC3(C=Cc4ccccc43)CC2)cc2c1OCO2	0.609% (inactive)
Cc1cnc(N2CCN[C@@H](Cc3ccccc3)C2)nc1Oc1ccc(-n2ccnc2)cc1	87% (active)
CC(C)(C(=O)Nc1ccc(F)cc1)n1cc(-c2ccccc2F)cn1	0.429% (inactive)
Cn1c(=O)c2c(S(C)(=O)=O)snc2n(C)c1=O	21.4% (inactive)
CNc1cc(C)nc(C2CN(C(=O)c3n[nH]c4ccccc34)CCO2)c1 (stereo not given)	35.5% (inactive)
Clc1ccc(-n2cc(COc3ccnc4ccccc34)nn2)cc1	34.4% (inactive)
COc1ccc2nc(C)cc(OCC(=O)NCc3ccccc3)c2c1	2.14% (inactive)
c1cc(C2=NCCN2)cc(-c2cc(-c3ccc(C4=NCCN4)cc3)no2)c1	50% (inactive)
CC(C)n1nc(-c2cc3c(Cl)cccc3[nH]2)c2c(N)ncnc21	53.6% (inactive)
c1ccc(Oc2ccc(-c3cc(N4CCOCC4)[nH]n3)cc2)cc1	1.03% (inactive)
CC(C)(C)OC(=O)N1CCN(c2cc(-c3ccc(Oc4ccccc4)cc3)n[nH]2)CC1	39.8% (inactive)
CCN(CC)C(=O)N1CCN(C)CC1	4.35% (inactive)
Cc1ccc(S(=O)(=O)Nc2ccc(CN3CCN(C(=O)c4cccc(C#N)c4)CC3)cc2)cc1	0.0235% (inactive)

Source: the supplement of paper PMC8726507
